D3 ag – D3 dopamine receptor (human) agonism; P35462; D3R DiscoveRx beta-arrestin cells, luminescence, 90 min; max activation, %; 0.58% of 410,000 active; AID 652048; in the data active = max activation above about 30%; also: 0% is about no effect
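Agonist mode: compounds and dopamine controls were applied to plated cells for 90 min at 37 degrees C after an overnight attachment at 1500 cells/well. Luminescent read-out followed 30 - 60 minutes at room temperature with DiscoveRx detection reagent.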
D1 antagonist – blocks dopamine activation of the human D1 receptor; HEK293 TREx D1 cells, calcium flux, dopamine EC80; active compounds read low; activity change, negative = inhibition, % at 10 µM; 3.2% of 360,000 active; AID 504652; in the data active = activity change below about -30%; also: % is scaled to controls: 0 for no effect and ±100 for the full control effect
Target sequence (P21728 whole entry, looked up): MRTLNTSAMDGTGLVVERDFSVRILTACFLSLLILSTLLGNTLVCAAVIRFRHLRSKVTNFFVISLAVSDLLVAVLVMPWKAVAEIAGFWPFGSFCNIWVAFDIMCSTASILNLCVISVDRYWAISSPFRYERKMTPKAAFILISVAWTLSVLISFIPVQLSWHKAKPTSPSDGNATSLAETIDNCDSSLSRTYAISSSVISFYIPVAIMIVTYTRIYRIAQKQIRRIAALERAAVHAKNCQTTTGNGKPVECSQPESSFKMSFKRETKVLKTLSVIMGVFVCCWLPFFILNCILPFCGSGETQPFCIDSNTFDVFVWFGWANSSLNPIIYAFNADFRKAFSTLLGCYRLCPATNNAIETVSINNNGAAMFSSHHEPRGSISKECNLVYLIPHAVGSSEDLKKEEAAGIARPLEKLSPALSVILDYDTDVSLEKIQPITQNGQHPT
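Inducible Hek293 Trex D1 cells (tetracycline, overnight, 30 C). Calcium dye 30–90 min RT. Antagonist mode: EC80 dopamine added after 180 s compound read.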
D3 antag – antagonists of human D3 dopamine receptor | max response, negative = inhibition, % | D3R cells, DiscoveRx beta-arrestin luminescence, antagonist mode; active compounds read low | AID 652054 | 2.5% of 360,000 active; in the data active = max response below about -50%; also: % is scaled to controls: 0 for no effect and ±100 for the full control effect
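Cells plated overnight at 1500 cells/well, then exposed to library compounds with dopamine controls for 90 minutes at 37 degrees C. DiscoveRx reagent added for 30–60 minutes at room temperature; luminescence read, quantitative HTS format.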
D1 ag – activates the human D1 dopamine receptor. P21728. HEK293 T-REx D1 cells, calcium flux, agonist mode. activation, % at 2 µM. 1% of 360,000 active. AID 504660; in the data active = activation above about 30%; also: 0% is about no effect
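Tetracycline-induced HEK293 TREx D1 cells, force-coupled to calcium signalling, were dye-loaded with a no-wash calcium kit. Compound was pin-added after a 10 s baseline. Fluorescence was read kinetically at 1 cycle/s for 180 s, with calcium rises flagged as agonism.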
D1 PAM – human D1 dopamine receptor positive modulation. HEK293 TREx D1 cells, calcium flux, dopamine EC20 potentiation. potentiation, % at 10 µM. 0.036% of 360,000 active. AID 504651; in the data active = potentiation above about 30%; also: 0% is about no effect
An asterisk follows results filed as active; ! = not confirmed by another sample. This is a sample that favours compounds with a hit; in the whole collection about 6% have one here.

For Cc1cccc(N(CC(=O)NC2CCCCC2)C(=O)CCCC(=O)Nc2ccccn2)c1 the results were D3 ag -6.7, D1 antagonist 2.2, D3 antag -28.3, D1 ag -1.0 and D1 PAM 3.1.
For Cc1ccc(NC(=S)N(CCCN2CCCC(C)C2)Cc2ccco2)cc1C (configuration not stated) the results were D3 ag -23.5, D1 antagonist -2.7, D3 antag -91.9*, D1 ag 6.1 and D1 PAM -12.8.
Cc1ccc(CS(=O)(=O)c2ncc(Cl)c(C(=O)Nc3ccc(OC(F)F)cc3)n2)cc1 was read as D3 ag -32.9, D1 antagonist -4.9, D3 antag -63.3*, D1 ag 1.2 and D1 PAM 0.6.
`O=C1Nc2ccccc2C1Cc1ccccc1` (configuration not stated) gave D3 ag 29.1, D1 antagonist 6.1, D3 antag 1.7, D1 ag 1.2 and D1 PAM 3.2.
`CCC(O)(C(=O)Nc1ccccc1C(F)(F)F)c1ccccc1OC` (configuration not stated) gave D3 ag 5.1, D1 antagonist -4.6, D3 antag 5.6, D1 ag 0.8 and D1 PAM -1.5.
O=c1[nH][nH]cc1C=Nc1ccc(Cl)cc1 was read as D3 ag 5.5, D1 antagonist -0.2, D3 antag 18.1, D1 ag 0.4 and D1 PAM -3.6.
For CCN1CCN(CCCOc2ccccc2-c2ccccc2)CC1 the results were D3 ag -13.5, D1 antagonist -8.8, D3 antag inconclusive, D1 ag 16.8 and D1 PAM -3.9.
CC(C)S(=O)(=O)c1csc(C(=O)Nc2ccc(F)cc2)c1N was read as D3 ag -22.6, D1 antagonist -55.6*, D3 antag -11.0, D1 ag 0.7 and D1 PAM -17.5.
Screening Cc1c(Cl)cccc1N1C(=O)CC(N(O)c2ccccc2)C1=O (configuration not stated) returned D3 ag -0.2, D1 antagonist 4.7, D3 antag 8.0, D1 ag 1.4 and D1 PAM -3.2.
Screening CCc1ccc(NC(=O)CSc2ccc3nnc(CCNS(=O)(=O)c4ccc(OC)cc4)n3n2)cc1 returned D3 ag 3.3, D1 antagonist -3.0, D1 ag -0.3 and D1 PAM 2.1.
`c1ccc(Cn2ccnc2SCc2nnc(-c3ccccc3)o2)cc1` gave D3 ag 32.3*, D1 antagonist -0.6, D3 antag 15.6, D1 ag 3.0 and D1 PAM -7.0.
For COC(=O)C(Cc1c[nH]c2ccccc12)NC(=O)COc1ccc(Cl)cc1Cl (configuration not stated) the results were D3 ag -5.0, D1 antagonist -32.2*, D1 ag 3.8 and D1 PAM -0.5.
Screening O=C(COC(=O)C1CCN(S(=O)(=O)c2cccc3cccnc23)CC1)c1ccc(F)cc1 returned D3 ag 5.5, D1 antagonist -3.5, D3 antag -52.4*, D1 ag -0.2 and D1 PAM -0.9.
For O=C(CSc1nc2ccccc2o1)Nc1nc(-c2ccccc2)c(-c2ccccc2)s1 the results were D3 ag 1.5, D1 antagonist -90.2*, D3 antag -25.1, D1 ag 0.1 and D1 PAM -9.0.
COc1ccc(C)cc1Nc1nc(N)c2ccccc2n1 was read as D3 ag -12.3, D1 antagonist -36.3*, D3 antag -11.2, D1 ag 1.9 and D1 PAM -17.4.
For Cc1noc(C)c1C(=O)Nc1nc(-c2cc(F)ccc2F)cs1 the results were D3 ag 3.5, D1 antagonist -32.0*, D3 antag -9.9, D1 ag 1.9 and D1 PAM -2.7.
`O=C(O)CCc1ccc(-c2ccccc2)n1CC(=O)Nc1ccccc1C(F)(F)F` gave D3 ag 7.1, D1 antagonist -11.4, D1 ag 3.9 and D1 PAM -0.7.
Screening O=C(c1cc(COc2cccc3cnccc23)on1)N1CCCC(CCCO)C1 (configuration not stated) returned D3 ag 9.3, D1 antagonist -55.5*, D3 antag 39.2, D1 ag 14.1 and D1 PAM -3.0.
CCc1ccc(-n2nc(C)c3c(C(=O)N4CCN(c5ccccc5)CC4)cc(C)nc32)cc1 was read as D3 ag 12.4, D1 antagonist -35.6*, D1 ag 1.4 and D1 PAM -0.9.
